“And” between values parts separate entries of the source, which are not always exact repeats. Equal values may be shown once. Inconclusive results are not listed. The source holds several records for some structures; these can differ, active in one and inactive in another. The source made the active and inactive calls. Unless noted, calls come from the whole dose curve; as a rule, active = well fitted curve in the direction sought with a large enough effect in the repeat runs; inconclusive = weak or mixed curves; inactive = no such curve, though single readings can be large; an effect the other way counts as inactive or inconclusive.
Tests used:
[1] = qHTS assay to identify aromatase inhibitors - cell viability counter screen (AID 743084);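 note: cells stimulated with testosterone during compound exposure; nearly all actives have a fitted effect of over 55% in size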; note: potency is the fitted concentration of half-maximal effect
[2] = biological target: Aryl hydrocarbon receptor (Homo sapiens) (UniProt P35869); assay: qHTS assay to identify small molecule that activate the aryl hydrocarbon receptor (AhR) signaling pathway (AID 743085);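 note: HG2L7.5c1 human HepG2 liver cells with stably integrated DRE-driven firefly reporter; series mostly up to about 70 µM; nearly all actives have a fitted effect of over 15% in size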
Aryl hydrocarbon receptor (Homo sapiens), sequence (P35869 whole entry, looked up): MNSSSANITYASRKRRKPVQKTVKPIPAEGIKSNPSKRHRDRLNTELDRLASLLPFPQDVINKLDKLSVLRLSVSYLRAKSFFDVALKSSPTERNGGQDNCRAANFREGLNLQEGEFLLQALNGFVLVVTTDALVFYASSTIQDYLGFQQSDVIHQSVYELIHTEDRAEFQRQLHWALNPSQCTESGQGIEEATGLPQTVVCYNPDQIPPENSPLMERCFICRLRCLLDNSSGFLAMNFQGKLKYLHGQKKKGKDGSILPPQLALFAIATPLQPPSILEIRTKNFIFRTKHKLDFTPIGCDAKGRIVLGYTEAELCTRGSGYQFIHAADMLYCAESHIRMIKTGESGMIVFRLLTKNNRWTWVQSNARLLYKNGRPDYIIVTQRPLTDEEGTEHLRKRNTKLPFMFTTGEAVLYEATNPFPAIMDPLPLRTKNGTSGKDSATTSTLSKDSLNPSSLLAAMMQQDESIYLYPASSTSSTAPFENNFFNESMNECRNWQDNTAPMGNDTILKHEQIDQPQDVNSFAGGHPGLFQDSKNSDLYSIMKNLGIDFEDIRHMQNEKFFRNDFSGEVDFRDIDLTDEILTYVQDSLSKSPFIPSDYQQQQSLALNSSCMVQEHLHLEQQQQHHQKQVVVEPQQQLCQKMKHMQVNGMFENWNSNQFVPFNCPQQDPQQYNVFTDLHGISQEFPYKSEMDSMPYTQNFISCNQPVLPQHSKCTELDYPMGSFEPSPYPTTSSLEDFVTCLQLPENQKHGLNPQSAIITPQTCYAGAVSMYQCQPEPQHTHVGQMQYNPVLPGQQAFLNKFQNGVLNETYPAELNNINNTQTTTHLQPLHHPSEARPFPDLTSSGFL
How it was run: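 Steps: seed HepG2-AhR-luc cells; allow 5 h at 37C; pin-transfer test compound or vehicle; incubate 24 h at 37C; add viability dye (30 min, 37C) and read fluorescence; add luciferase substrate (30 min, RT) and read luminescence.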

[3] = qHTS assay to identify small molecule that activate the aryl hydrocarbon receptor (AhR) signaling pathway - cell viability counter screen (AID 743086);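 note: HepG2 liver cells carrying the AhR DRE luciferase reporter; series mostly up to about 70 µM; nearly all actives have a fitted effect of over 45% in size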
How it was run: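 HepG2-AhR-luc (HG2L7.5c1) cells, 4000/well, were preincubated 5 h at 37C, exposed to compound in qHTS format for 24 hr at 37C, then given CellTiter-Fluor for 30 min; viability was read as fluorescence in the reporter wells.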

[4] = qHTS assay to identify small molecule antagonists of the peroxisome proliferator-activated receptor gamma (PPARg) signaling pathway - cell viability counter screen (AID 743194); conditions: Potency: co-treated with 50 nM rosiglitazone unless noted; note: nearly all actives have a fitted effect of over 55% in size
How it was run: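 PPARg-UAS-bla HEK293H cells were plated, rested 5 h at 37 C, then treated with compounds plus rosiglitazone (50 nM final) for 17 h at 37 C; viability was then read by CellTiter-Glo luminescence after 30 min at room temperature.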

[5] = qHTS assay for small molecule activators of the heat shock response signaling pathway - cell viability counter screen (AID 743209); note: nearly all actives have a fitted effect of over 50% in size
How it was run: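 Quantitative HTS format, Tox21 10K library. HeLa cells carrying an HSE-driven beta-lactamase reporter were treated 5 h at 37 C, then assessed for viability by CellTiter-Glo luminescence.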

[6] = qHTS assay for small molecule activators of the heat shock response signaling pathway (AID 743210; active = well fitted activation curve with a large enough effect in the signal ratio in the repeat runs, with a control signal flat, not every such curve was filed as active; the % refers to the signal ratio; note: potency is the fitted concentration of half-maximal effect;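 for activation: HeLa cells with beta-lactamase reporter driven by heat shock elements; series mostly up to about 63 µM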)
How it was run: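 Reporter gene assay: HeLa cells stably bearing an HSE-bla construct, compound treatment 5 h at 37 C, LiveBLAzer substrate 2.5 h at RT, fluorescence intensity.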

[7] = qHTS assay for small molecule agonists of the antioxidant response element (ARE) signaling pathway (AID 743202; active = well fitted activation curve with a large enough effect in the signal ratio in the repeat runs, not every such curve was filed as active; the % refers to the signal ratio; note: potency is the fitted concentration of half-maximal effect)
How it was run: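 Compounds delivered in DMSO to ARE-bla HepG2 cells (2,000 cells/well, pre-incubated 5 h) and left 16 h at 37 C. LiveBLAzer B/G FRET substrate then added for 2 h at RT before fluorescence reading.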

[8] = qHTS assay for small molecule agonists of the antioxidant response element (ARE) signaling pathway - cell viability counter screen (AID 743203; calls by dose curve; note: nearly all actives have a fitted effect of over 55% in size; note: potency is the fitted concentration of half-maximal effect)
How it was run: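 Cells (ARE-bla HepG2, 2,000/well) receive DMSO-dissolved compounds after a 5 hrs rest. Plates incubate 16 hrs at 37C/5% CO2. CellTiter-Glo luminescence is then recorded after 30 min at room temperature.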

[9] = biological target: Peroxisome proliferator-activated receptor gamma (Homo sapiens) (UniProt P37231); assay: qHTS assay to identify small molecule agonists of the peroxisome proliferator-activated receptor gamma (PPARg) signaling pathway (AID 743094; active = well fitted activation curve with a large enough effect in the signal ratio in the repeat runs, not every such curve was filed as active; the % refers to the signal ratio; note: potency is the fitted concentration of half-maximal effect)
Peroxisome proliferator-activated receptor gamma (Homo sapiens), sequence (P37231 whole entry, looked up): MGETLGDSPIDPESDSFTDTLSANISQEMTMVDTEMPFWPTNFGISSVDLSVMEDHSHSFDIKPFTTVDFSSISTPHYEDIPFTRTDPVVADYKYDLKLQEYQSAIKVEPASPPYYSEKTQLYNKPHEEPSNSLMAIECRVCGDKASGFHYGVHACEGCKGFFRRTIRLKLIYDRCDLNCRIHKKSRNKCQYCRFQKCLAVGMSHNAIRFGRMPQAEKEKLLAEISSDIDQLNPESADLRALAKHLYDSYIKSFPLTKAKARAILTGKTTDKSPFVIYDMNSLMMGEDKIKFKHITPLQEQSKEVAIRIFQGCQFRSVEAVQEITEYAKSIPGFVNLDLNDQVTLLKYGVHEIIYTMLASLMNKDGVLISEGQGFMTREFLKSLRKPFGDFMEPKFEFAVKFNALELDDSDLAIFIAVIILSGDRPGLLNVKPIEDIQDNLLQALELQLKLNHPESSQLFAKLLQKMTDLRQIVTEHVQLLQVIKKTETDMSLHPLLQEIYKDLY
How it was run: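 Stably transfected HEK293H cells (GeneBLAzer PPARg UAS-bla) were incubated with test substances for 17 h at 37C after a 5 h pre-incubation; beta-lactamase activity was then detected by FRET substrate fluorescence.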

[10] = biological target: Peroxisome proliferator-activated receptor gamma (Homo sapiens) (UniProt P37231); assay: qHTS assay to identify small molecule antagonists of the peroxisome proliferator-activated receptor gamma (PPARg) signaling pathway (AID 743191; calls by dose curve; note: series mostly up to about 63 µM; nearly all actives have a fitted effect of over 30% in size)
How it was run: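 GeneBLAzer PPARg UAS-bla HEK293H cells carrying a UAS-driven beta-lactamase reporter were plated at 3000 cells/well, preincubated 5 h at 37C, then given compound for 17 h at 37C; LiveBLAzer B/G FRET substrate was read after 1 h at room temperature.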

Measured: Potency

O=c1n(CCCN2CCN(c3cccc(Cl)c3)CC2)nc2ccccn12
inactive: [1] | [2] | [3] | [4] | [5] | [6]

CC(C)(C)NC[C@H](O)COc1nsnc1N1CCOCC1
not listed: [9] | [10]
inactive: all other assays above

O=C(O)Cc1c[nH]c2ccccc12
inactive: [3] | [4] | [7] | [5] | [6]

Clc1cccc(Cl)c1NC1=NCCN1
not listed: [9] | [10]
inactive: all other assays above

OCCOCCOCCOCCOCCO
not listed: [2] | [9] | [10]
inactive: all other assays above

COc1ccccc1[N+](=O)[O-]
not listed: [8] | [9] | [10]
inactive: all other assays above

O=[N+]([O-])c1ccccc1C(F)(F)F
not listed: [2]
inactive: all other assays above

CC(=O)OCc1ccc2c(c1)OCO2
not listed: [9] | [10]
inactive: all other assays above

CO[Si](CCCNCCN)(OC)OC
not listed: [2]
inactive: all other assays above

O=C(NCC1CCCCN1)c1cc(OCC(F)(F)F)ccc1OCC(F)(F)F (centres undefined)
inactive: [3] | [4] | [7] | [8] | [5]

CC1(C)[C@@H](O[C@H]2O[C@H](C(=O)O)[C@@H](O)[C@H](O)[C@H]2O[C@@H]2O[C@H](C(=O)O)[C@@H](O)[C@H](O)[C@H]2O)CC[C@]2(C)[C@H]3C(=O)C=C4[C@@H]5C[C@@](C)(C(=O)O)CC[C@]5(C)CC[C@@]4(C)[C@]3(C)CC[C@@H]12
not listed: [6] | [9] | [10]
inactive: all other assays above

C=CC(=O)NCOCCCC
not listed: [7] | [8] | [10]
inactive: all other assays above

CC(CN1c2ccccc2Sc2ccccc21)N(C)C (centres undefined)
68.6 µM (active) and inactive: [8]
not listed: [4] | [10]
inactive: all other assays above

C=C(C)CC(C)(C)C
inactive: [3] | [4] | [7] | [8] | [5] | [6]

CCCCCCC(=O)O
not listed: [8] | [9] | [10]
inactive: all other assays above

COC(=O)/C=C\C(=O)OC
inactive: [3] | [4] | [8] | [5] | [6]

Nc1nc(N)c2nc(-c3ccccc3)c(N)nc2n1
active: [9] 23.9 µM | [7] 31 µM and 30.6 µM and 23.7 µM | [8] 27.6 µM and 17.2 µM | [6] 37.1 µM and 29.7 µM and 26.6 µM
inactive: [3] | [4] | [5]

Brc1ccc(Oc2ccc(Br)cc2)cc1
inactive: [3] | [4] | [7] | [8] | [5] | [6]

CCc1cccc(CC)c1N
not listed: [8] | [9] | [10]
inactive: all other assays above

CC/C(C)=N/O
inactive: [3] | [4] | [7] | [5] | [6]

CC(=O)OC[C@H]1O[C@@](COC(C)=O)(O[C@H]2O[C@H](COC(C)=O)[C@@H](OC(C)=O)[C@H](OC(C)=O)[C@H]2OC(C)=O)[C@@H](OC(C)=O)[C@@H]1OC(C)=O
not listed: [9] | [10]
inactive: all other assays above

CC(C)(CO)CO
not listed: [8] | [9] | [10]
inactive: all other assays above

NCCNCCNCCN
inactive: [3] | [4] | [7] | [8] | [5]

CC(=O)c1nccs1
not listed: [2] | [8]
inactive: all other assays above

N[C@@H](Cc1cc(I)c(Oc2ccc(O)c(I)c2)c(I)c1)C(=O)O
inactive and 12.7 µM (active): [7]
not listed: [2] | [8] | [10]
inactive: all other assays above

CC[N+](CC)(CC(=O)Nc1c(C)cccc1C)Cc1ccccc1
not listed: [2] | [6] | [8]
inactive: all other assays above

CC(=O)CC(=O)N(C)C
not listed: [2] | [9] | [10]
inactive: all other assays above

COc1ccc2cc3[n+](cc2c1OC)CCc1cc2c(cc1-3)OCO2
inactive: [3] | [9] | [4] | [5] | [6]
active: [7] 2.45 µM and 5.96 µM
inactive and 48.9 µM (active): [1]

COc1c2ccoc2cc2oc(=O)ccc12
not listed: [2] | [8]
inactive: all other assays above

CCOC(=O)c1ccc(O)cc1
not listed: [8] | [9] | [10]
inactive: all other assays above

CCN(CC)CCNC(=O)c1ccc(N)cc1
not listed: [9] | [10]
inactive: all other assays above

CS(=O)(=O)c1ccc(Cl)cc1
not listed: [9] | [10]
inactive: all other assays above

NC1CCCCC1N (centres undefined)
not listed: [9] | [10]
inactive: all other assays above

CN1Cc2c(N)cccc2C(c2ccccc2)C1 (centres undefined)
not listed: [1] | [9] | [10]
inactive: all other assays above

From PubChem BioAssay (Tox21)
